# High-throughput results deposited in PubChem BioAssay by University of Kansas High Throughput Screening Laboratory.
# mHTT CaM bind = mutant huntingtin-calmodulin interaction inhibitors – biochemical, AlphaScreen, primary screen. actives 3.6% (n = 190,000). P42858. AlphaScreen His-mHTT/GST-CaM binding, luminescence. AID 1671202, 2021. inhibition, % at 15 µM;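 also: 0% = both proteins with DMSO and 100% = one protein alone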
# Target sequence (P42858 whole entry, looked up, stated change not applied): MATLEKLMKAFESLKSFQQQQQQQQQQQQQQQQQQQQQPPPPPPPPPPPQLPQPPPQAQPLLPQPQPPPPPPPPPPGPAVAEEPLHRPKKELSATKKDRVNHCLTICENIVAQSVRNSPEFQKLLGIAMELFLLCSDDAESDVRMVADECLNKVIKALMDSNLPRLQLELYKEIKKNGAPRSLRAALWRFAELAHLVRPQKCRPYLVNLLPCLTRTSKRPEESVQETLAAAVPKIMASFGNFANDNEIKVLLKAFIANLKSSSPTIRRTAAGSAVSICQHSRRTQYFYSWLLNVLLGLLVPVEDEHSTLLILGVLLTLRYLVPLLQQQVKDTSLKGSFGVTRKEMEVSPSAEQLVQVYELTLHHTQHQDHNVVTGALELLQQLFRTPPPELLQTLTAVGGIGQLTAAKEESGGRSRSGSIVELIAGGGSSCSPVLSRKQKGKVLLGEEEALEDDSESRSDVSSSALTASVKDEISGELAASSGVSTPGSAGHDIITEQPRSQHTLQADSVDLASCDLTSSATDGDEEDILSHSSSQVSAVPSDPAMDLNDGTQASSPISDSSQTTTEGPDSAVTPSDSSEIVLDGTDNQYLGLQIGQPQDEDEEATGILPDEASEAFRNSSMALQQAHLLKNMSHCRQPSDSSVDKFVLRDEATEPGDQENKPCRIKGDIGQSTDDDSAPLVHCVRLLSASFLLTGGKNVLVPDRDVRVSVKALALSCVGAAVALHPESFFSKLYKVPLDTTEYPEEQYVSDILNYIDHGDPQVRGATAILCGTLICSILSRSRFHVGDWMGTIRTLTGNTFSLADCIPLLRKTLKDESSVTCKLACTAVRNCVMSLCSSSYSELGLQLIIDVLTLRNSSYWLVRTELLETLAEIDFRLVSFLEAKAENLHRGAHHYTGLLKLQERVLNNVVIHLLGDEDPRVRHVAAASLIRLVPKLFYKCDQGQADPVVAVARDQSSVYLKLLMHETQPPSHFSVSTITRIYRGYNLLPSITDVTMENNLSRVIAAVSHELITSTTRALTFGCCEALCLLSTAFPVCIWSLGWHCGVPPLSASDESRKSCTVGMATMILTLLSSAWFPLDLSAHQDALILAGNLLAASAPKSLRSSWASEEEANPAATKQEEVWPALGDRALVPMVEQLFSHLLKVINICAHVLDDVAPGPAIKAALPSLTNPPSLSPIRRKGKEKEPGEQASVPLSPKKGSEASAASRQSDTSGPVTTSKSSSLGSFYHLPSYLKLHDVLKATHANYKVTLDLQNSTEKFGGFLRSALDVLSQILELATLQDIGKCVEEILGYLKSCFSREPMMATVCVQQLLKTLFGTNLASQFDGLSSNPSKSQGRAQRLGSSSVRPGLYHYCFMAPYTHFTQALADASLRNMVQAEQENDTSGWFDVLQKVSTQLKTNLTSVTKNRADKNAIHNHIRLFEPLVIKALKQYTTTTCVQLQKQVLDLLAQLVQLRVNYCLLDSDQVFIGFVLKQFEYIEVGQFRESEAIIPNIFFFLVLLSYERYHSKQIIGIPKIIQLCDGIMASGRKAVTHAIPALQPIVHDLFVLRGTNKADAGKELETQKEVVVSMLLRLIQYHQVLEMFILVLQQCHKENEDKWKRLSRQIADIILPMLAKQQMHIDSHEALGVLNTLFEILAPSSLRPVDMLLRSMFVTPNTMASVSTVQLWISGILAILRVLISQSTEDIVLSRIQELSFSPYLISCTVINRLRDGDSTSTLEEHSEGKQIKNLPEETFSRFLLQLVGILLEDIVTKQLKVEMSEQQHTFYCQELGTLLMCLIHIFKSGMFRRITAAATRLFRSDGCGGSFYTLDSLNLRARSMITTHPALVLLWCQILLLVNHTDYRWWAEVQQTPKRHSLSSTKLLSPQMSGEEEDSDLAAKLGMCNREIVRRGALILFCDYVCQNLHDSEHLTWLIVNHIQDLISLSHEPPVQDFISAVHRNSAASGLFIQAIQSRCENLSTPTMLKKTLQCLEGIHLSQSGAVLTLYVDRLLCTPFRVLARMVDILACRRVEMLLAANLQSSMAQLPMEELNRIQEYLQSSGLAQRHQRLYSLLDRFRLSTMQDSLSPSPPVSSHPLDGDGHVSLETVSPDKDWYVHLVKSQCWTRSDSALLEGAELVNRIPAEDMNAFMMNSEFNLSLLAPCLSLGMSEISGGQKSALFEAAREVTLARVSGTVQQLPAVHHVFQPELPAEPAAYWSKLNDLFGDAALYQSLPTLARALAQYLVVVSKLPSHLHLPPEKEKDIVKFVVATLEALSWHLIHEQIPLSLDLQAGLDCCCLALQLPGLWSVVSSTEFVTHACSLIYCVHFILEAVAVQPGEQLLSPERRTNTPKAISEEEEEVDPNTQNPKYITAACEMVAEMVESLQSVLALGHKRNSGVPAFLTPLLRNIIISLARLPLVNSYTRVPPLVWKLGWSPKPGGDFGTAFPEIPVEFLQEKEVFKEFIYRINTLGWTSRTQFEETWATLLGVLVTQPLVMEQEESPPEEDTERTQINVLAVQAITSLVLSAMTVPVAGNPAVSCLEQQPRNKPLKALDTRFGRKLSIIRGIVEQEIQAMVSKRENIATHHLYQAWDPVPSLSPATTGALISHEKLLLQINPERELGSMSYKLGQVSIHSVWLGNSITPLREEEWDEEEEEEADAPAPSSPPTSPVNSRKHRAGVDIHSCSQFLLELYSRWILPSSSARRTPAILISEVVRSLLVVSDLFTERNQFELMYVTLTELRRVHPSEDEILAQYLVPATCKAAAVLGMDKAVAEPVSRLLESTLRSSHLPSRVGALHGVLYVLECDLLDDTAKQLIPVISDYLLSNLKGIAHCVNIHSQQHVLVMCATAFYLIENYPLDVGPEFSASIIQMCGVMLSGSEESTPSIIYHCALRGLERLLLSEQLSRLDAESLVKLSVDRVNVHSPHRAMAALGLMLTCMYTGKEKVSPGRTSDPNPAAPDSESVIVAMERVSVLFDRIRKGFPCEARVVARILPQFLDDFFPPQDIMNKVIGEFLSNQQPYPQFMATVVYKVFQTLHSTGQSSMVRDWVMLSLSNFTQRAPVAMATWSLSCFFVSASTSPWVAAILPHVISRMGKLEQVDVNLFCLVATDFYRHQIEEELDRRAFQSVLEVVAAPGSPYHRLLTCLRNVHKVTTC
# Pf apPOL block = Pf-apPOL inhibitors, biochemical, fluorescence; Plasmodium falciparum apicoplast DNA polymerase (apPOL); Recombinant Pf-apPOL, molecular beacon fluorescence, 1.5 h; inhibition, % at 10 µM; actives 0.25% (n = 210,000); AID 1794808, 2022
# Active calls of the source: *; · = no result given. Sampled rows, rich in hits. Any-hit rate of the full collection: about 3.6%. Rule as the data show it: active = inhibition above about 50%; inactive = the rest.
SMILES,mHTT CaM bind,Pf apPOL block
O=C(CN1N=C(c2ccc(Cl)cc2)CCC1=O)NCCN1CCc2ccccc2C1,52*,-9
COC(=O)N1CCc2ccccc2C1C(=O)N1CCN(S(C)(=O)=O)CC1 (stereo not given),-10,2
Cc1cc(C)c(C)c(S(=O)(=O)N2CCN(C)CC2)c1C,-4,-3
COc1ccc(C2=NN(C(=O)CN3CCN(C)CC3)C(c3cccc(F)c3)C2)cc1 (stereo not given),54*,-1
CCn1c(C2CCN(S(=O)(=O)c3c(C)nn(C)c3C)C2)nc2cccnc21 (stereo not given),1,-6
COc1cccc(CNC(=O)c2c[nH]n3c(=O)c(Cc4ccc(C)cc4)c(C)nc23)c1,61*,-17
COCOCCn1cc(CN2CCS(=O)(=O)N(Cc3ccc(-c4ccc(F)nc4)cc3)C(CC(C)C)C2=O)nn1 (stereo not given),50*,6
O=C(c1cccc2c1CCN2C(=O)c1ccccc1)N1CCCCC1,-1,-3
COc1ccccc1NC1OC(=O)c2ccccc21 (stereo not given),-1,-3
COc1ccc(CCN2C(=S)NC3c4cc([N+](=O)[O-])ccc4OC2(C)C3C)cc1OC (stereo not given),61*,0
COc1ccc(NC(=O)CN2CCC(C(=O)NCc3cccnc3)CC2)c(OC)c1,1,-3
O=CNC1CCCc2c1[nH]c1ccc(Cl)cc21 (stereo not given),5,2
Cc1[nH]c2ccc(Br)cc2c(=O)c1CN1CCOCC1,-1,-1
CCCCC(=O)N1CCc2c(c(C(=O)NCc3ccccc3)nn2C)C1,0,-9
COc1ccc(Cc2[nH]n3c(=O)cc(-c4ccc([N+](=O)[O-])cc4)nc3c2-c2ccccc2)cc1,71*,6
COc1ccc(C2Oc3c(Br)cc(Br)cc3C=C2[N+](=O)[O-])cc1OC (stereo not given),69*,-7
O=c1c(-c2ccccc2)c(O)nc2ccccn12,·,-1
COCC(=O)N1CCc2c(c(C(=O)NCc3cccc(C)c3)nn2C)C1,-2,-3
Cc1ccc(CN2CCc3ccccc3C2)o1,-4,-1
C=CCN1C(=O)/C(=C/c2ccc(O)cc2)SC1=Nc1ccccc1,78*,-4
O=C(Cc1cccs1)N1CCCn2nc(-c3cccs3)cc2C1,6,-6
CSCCC(C(=O)O)n1c(O)c(C2=c3cc(Br)ccc3=NC2=O)sc1=S (stereo not given),51*,·
COCCN1C(=O)c2ccccc2C(C(=O)O)C1c1cn(C)c2ccccc12 (stereo not given),1,4
Cc1cccc(NC(c2cccc(C)n2)c2ccc3ccc(C)nc3c2O)n1 (stereo not given),76*,1
CCCNC(=O)c1cc(=O)[nH]c2c(Cl)cccc12,0,-6
SMILES,mHTT CaM bind,Pf apPOL block
COc1ccc(-c2cc(-c3c(O)c(OC)c4occc4c3OC)[nH]n2)cc1OC,86*,-2
Cn1cc(C(=O)NCCc2c[nH]c3ccccc23)c2[nH]c(=O)n(Cc3ccccc3)c(=O)c21,56*,5
Nc1sc2c(c1-c1nn[nH]n1)CCCC2,90*,·
O=C(COc1ccc(Cl)cc1)Nc1c2c(nn1-c1ccc([N+](=O)[O-])cc1)CS(=O)(=O)C2,5,-1
CC(C)(C)C1CCC(OCC(O)CN2CCC(CN3C(=O)c4cccc5cccc(c45)C3=O)CC2)CC1 (stereo not given),100*,28
Cc1csc2nc(-c3cccc(NS(=O)(=O)c4ccccc4)c3)cn12,16,3
CN1C/C(=C/c2ccco2)C(=O)/C(=C/c2ccco2)C1,30,·
CCc1nnc(NC(=O)c2cc(OC)c(OC)c(OC)c2)s1,1,1
Cc1cccc(CN2CCCC2c2c(C)noc2C)c1 (stereo not given),-7,2
O=C1CC(c2cccs2)CC2=C1C(c1ccc(Cl)cc1)Nc1ccccc1N2 (stereo not given),33,-21
CC1=NN(c2cc(Cl)ccc2Cl)C(=O)/C1=C/c1cccn1-c1ccc(S(N)(=O)=O)cc1,63*,0
Cc1csc(NC(=O)CSc2nnc(NC(=O)c3cc(C)on3)s2)n1,-18,-5
O=C(NCc1ccc(F)cc1)c1ccc(NC(=O)N2CC3CCCN3c3ccccc32)cc1 (stereo not given),54*,-1
O=C(c1ccccc1)N1CCC(CCNS(=O)(=O)c2cccc(Cl)c2)CC1,50*,-3
CC1(C)CC(=O)C2=C(C1)N(c1cccc(C(F)(F)F)c1)C(N)=C(C#N)C2c1cccs1 (stereo not given),67*,-5
CC(C)n1c(CC2CCN(C(=O)c3cc(-c4ccccc4)n[nH]3)C2)nc2cccnc21 (stereo not given),59*,5
O=C(CC1CC1)NC1CCc2[nH]c3ccc(Cl)cc3c2C1 (stereo not given),88*,2
CN(C)CCNC(=O)c1cnn2c(-c3ccccc3)ccnc12,-2,3
O=C(CSc1ccccn1)c1ccc2c(c1)OCO2,-8,-2
CSc1ccc(C2Oc3nc(SC)nnc3-c3ccccc3N2C(C)=O)cc1 (stereo not given),35,-1
Cc1cc(C)cc(NC(=O)CN(c2ccccc2)S(=O)(=O)c2ccccc2[N+](=O)[O-])c1,17,4
CCCN1CCn2cc(C(=O)N3CCN(c4ccc(Cl)cc4)CC3)nc2C1,17,-5
O=C(Cc1nc(-c2ccccn2)n[nH]1)Nc1cc(F)ccc1F,95*,-9
COc1cc(C=C2SC(=S)N(c3ccc(C(=O)O)c(O)c3)C2=O)cc(OC)c1OC,1,-7
CC1CCN(C(=O)C2c3ccccc3CCN2CC(=O)Nc2ccc(F)cc2Cl)CC1 (stereo not given),88*,-9
SMILES,mHTT CaM bind,Pf apPOL block
COc1ccccc1CN1CCc2nc(Nc3ccccc3OC)ncc2C1,21,-1
CSc1cccc2sc(Nc3nc(C)c(C(C)=O)s3)nc12,-16,4
Cc1cccc2sc(N(CCN(C)C)C(=O)c3ccc(S(=O)(=O)N(C)C)cc3)nc12,10,-5
COc1cc(OC)c(OC)cc1CN1CCc2nc(N3CCN(C)CC3)ncc2C1,27,-3
Cc1ccc(NC(=O)CN2CCc3ccccc3C2C(=O)N2CCC(C)CC2)cc1C (stereo not given),10,-4
O=C(O)CN(C1CCCCC1)S(=O)(=O)c1ccc(Br)cc1,-2,68*
O=C(NCc1ccco1)C1CCCN(c2nnc3ccc(C(F)(F)F)cn23)C1 (stereo not given),18,4
Cc1cc(OS(C)(=O)=O)cc2c1C(=O)C(=Cc1cccnc1)O2,0,-3
CCN(CC)C(=O)CNC(=O)c1nn(-c2ccc(OC)c(Cl)c2)c(=O)c2ccccc12,56*,-3
CN(CCO)CCCCOc1ccc2c(c1)C(=O)c1cc(OCCCCN(C)CCO)ccc1-2,60*,-1
COc1ccc(-c2nc3cccnc3n2C2CCN(C(=O)NCc3cccc(F)c3)C2)cc1 (stereo not given),41,-7
O=C(C1CCN(c2ccc(N3CCOCC3)nn2)CC1)N1CCCCCC1,7,2
CC(C)CCNC(=O)C1CCN(c2nc3ccsc3c(=O)n2Cc2ccccc2)CC1,-4,-5
CCCN(CCC)S(=O)(=O)c1cc(-c2nc(C)c(C)s2)sc1C,-10,-5
NNc1nnc2c(n1)[nH]c1ccc(Br)cc12,67*,11
O=C1/C(=C/c2cccnc2)CS/C1=C\c1cccnc1,20,3
COc1ccccc1CNC(=O)c1ccc2[nH]c3c(c2c1)CN(C(C)=O)CC3,28,-2
